Source: PubChem BioAssay (NCI)
The panel holds about 83,000 compounds, 20% with a hit somewhere; the sample as a whole holds those more often.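 The test compound was applied at a single concentration to cells in 96-well plates for 48 hours, and percent growth was recorded.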

Columns and labels:
Assay in all cases: NCI-60 one-dose screen, 48 h (100 = growth as untreated, 0 = no growth, -100 = all killed)
Conditions in all cases: 10 µM unless noted; active = growth percent below 10; inactive = the rest
NCI-H23 lung = tested on: NCI-H23 lung
NCI-H226 lung = tested on: NCI-H226 lung
NCI-H322M lung = tested on: NCI-H322M lung
HOP-62 NSCLC = tested on: HOP-62 NSCLC
NCI-H460 lung = tested on: NCI-H460 lung
HOP-92 NSCLC = tested on: HOP-92 NSCLC
NCI-H522 lung = tested on: NCI-H522 lung
A549/ATCC NSCLC = tested on: A549/ATCC NSCLC
786-0 renal = tested on: 786-0 renal
COLO 205 colon = tested on: COLO 205 colon

Measured: growth

COC1OC(COC(C)=O)C(OC(C)=O)C(OC(C)=O)C1OC(C)=O (stereo not given)
inactive: NCI-H23 lung 98% | NCI-H226 lung 91.1% | NCI-H322M lung 101% | HOP-62 NSCLC 97.9% | NCI-H460 lung 115% | HOP-92 NSCLC 92.8% | NCI-H522 lung 71.9% | A549/ATCC NSCLC 91.5% | 786-0 renal 98.8% | COLO 205 colon 98.7%

CCc1ccccc1C(=O)N(CC)CC
inactive: NCI-H23 lung 103% | NCI-H226 lung 95.4% | NCI-H322M lung 105% | HOP-62 NSCLC 103% | NCI-H460 lung 104% | HOP-92 NSCLC 107% | NCI-H522 lung 105% | A549/ATCC NSCLC 97.1% | 786-0 renal 101% | COLO 205 colon 111%

NC(=S)N/N=C/c1ccc(OC(=O)COc2ccc(Cl)cc2)cn1
inactive: NCI-H23 lung 33.5% | NCI-H226 lung 93.5% | NCI-H322M lung 42.5% | HOP-62 NSCLC 53% | NCI-H460 lung 69.7% | HOP-92 NSCLC 66.9% | NCI-H522 lung 43.3% | A549/ATCC NSCLC 107% | 786-0 renal 32.5% | COLO 205 colon 84.7%

Nc1nnc2cc(F)ccc2n1
inactive: NCI-H23 lung 90.6% | NCI-H226 lung 96.3% | NCI-H322M lung 106% | HOP-62 NSCLC 101% | NCI-H460 lung 107% | HOP-92 NSCLC 85.2% | NCI-H522 lung 99.8% | A549/ATCC NSCLC 113% | 786-0 renal 105% | COLO 205 colon 134%

COC1C(=O)CCC2(CO2)C1(O)C1(C)OC1CCC(C)C (stereo not given)
inactive: NCI-H23 lung 69.5% | NCI-H226 lung 85.2% | NCI-H322M lung 76.8% | HOP-62 NSCLC 71.5% | NCI-H460 lung 20.5% | HOP-92 NSCLC 67.5% | NCI-H522 lung 62.8% | A549/ATCC NSCLC 56.2% | 786-0 renal 81.2% | COLO 205 colon 65.9%

O=C1C=C(c2ccccc2)C(O)(c2ccccc2)C1 (stereo not given)
inactive: NCI-H23 lung 99.1% | NCI-H226 lung 101% | NCI-H322M lung 106% | HOP-62 NSCLC 101% | NCI-H460 lung 110% | HOP-92 NSCLC 163% | NCI-H522 lung 94% | A549/ATCC NSCLC 93.4% | 786-0 renal 99.1% | COLO 205 colon 104%

CC(=O)C[n+]1ccc(C)cc1Sc1ccccc1C
inactive: NCI-H23 lung 91% | NCI-H226 lung 107% | NCI-H322M lung 102% | HOP-62 NSCLC 99.1% | NCI-H460 lung 104% | HOP-92 NSCLC 94.9% | NCI-H522 lung 98.1% | A549/ATCC NSCLC 112% | 786-0 renal 93.5% | COLO 205 colon 116%

CN(C)c1ccc(/C=C/C(=O)c2ccc(NC(N)=O)cc2)cc1
inactive: NCI-H23 lung 96.9% | NCI-H226 lung 104% | NCI-H322M lung 97% | HOP-62 NSCLC 94.1% | NCI-H460 lung 102% | HOP-92 NSCLC 103% | NCI-H522 lung 95.3% | A549/ATCC NSCLC 84.5% | 786-0 renal 97.1% | COLO 205 colon 112%

CCN(C(=O)Nc1ccccc1Cl)c1ccccc1
inactive: NCI-H23 lung 101% | NCI-H226 lung 107% | NCI-H322M lung 109% | HOP-62 NSCLC 111% | NCI-H460 lung 108% | HOP-92 NSCLC 101% | NCI-H522 lung 106% | A549/ATCC NSCLC 100% | 786-0 renal 112% | COLO 205 colon 113%

O=C(O)c1c[nH]c2ccccc2c1=O
inactive: NCI-H23 lung 96.5% | NCI-H226 lung 105% | NCI-H322M lung 94% | HOP-62 NSCLC 94.9% | NCI-H460 lung 105% | HOP-92 NSCLC 87% | NCI-H522 lung 93.1% | A549/ATCC NSCLC 104% | 786-0 renal 97.8% | COLO 205 colon 95.3%

O=C(O)c1ccc([N+](=O)[O-])cc1S(=O)(=O)O
inactive: NCI-H23 lung 104% | NCI-H226 lung 104% | NCI-H322M lung 113% | HOP-62 NSCLC 107% | NCI-H460 lung 105% | HOP-92 NSCLC 119% | NCI-H522 lung 101% | A549/ATCC NSCLC 97.2% | 786-0 renal 102% | COLO 205 colon 112%

CCOc1ccc(C(=O)O)cc1
inactive: NCI-H23 lung 97.6% | NCI-H226 lung 91.9% | NCI-H322M lung 108% | HOP-62 NSCLC 105% | NCI-H460 lung 103% | HOP-92 NSCLC 90.4% | NCI-H522 lung 101% | A549/ATCC NSCLC 108% | 786-0 renal 101% | COLO 205 colon 105%

NCC(O)C(O)C(O)C(O)CO (stereo not given)
inactive: NCI-H23 lung 98.2% | NCI-H226 lung 93.4% | NCI-H322M lung 100% | HOP-62 NSCLC 91.4% | NCI-H460 lung 102% | HOP-92 NSCLC 80.7% | NCI-H522 lung 102% | A549/ATCC NSCLC 78.4% | 786-0 renal 99.2% | COLO 205 colon 101%

OCC(O)COc1ccc(Cl)cc1Cl (stereo not given)
inactive: NCI-H23 lung 105% | NCI-H226 lung 106% | NCI-H322M lung 95.1% | HOP-62 NSCLC 88.4% | NCI-H460 lung 111% | HOP-92 NSCLC 130% | NCI-H522 lung 79.5% | A549/ATCC NSCLC 72.6% | 786-0 renal 93.4% | COLO 205 colon 94%

CCCC(OC(C)=O)c1ccc2c(c1)OCO2 (stereo not given)
inactive: NCI-H23 lung 97.7% | NCI-H226 lung 99.4% | NCI-H322M lung 97.8% | HOP-62 NSCLC 98.7% | NCI-H460 lung 106% | HOP-92 NSCLC 104% | NCI-H522 lung 103% | A549/ATCC NSCLC 104% | 786-0 renal 100% | COLO 205 colon 107%
